A number with no mark means an inactive call. The source made the active and inactive calls. No stated cut-off is given here; in the data, active means IC50 below about 9 µM; inactive means the rest.
tested on: Ba/F3 Cytotoxicity; assay: JAK2V617F kinase, IRF1 reporter and Ba/F3 cytotoxicity panel, late-stage follow-up, HEL and Ba/F3 cells (AID 2165)

Question: Which IC50 does the source give for `Cc1ccc(O)c(NC(=O)COc2cccc3ccccc23)c1` here?
Answer: 1.95 µM (active)

Question: For `CC(C)c1cc(C=C(C#N)C(=O)NCCCc2ccccc2)cc(C(C)C)c1O`, which IC50 is on record?
Answer: 4.29 µM (active)

Question: With `Cc1nnc(NC(=O)COc2ccccc2)s1` as the molecule, how does the IC50 read?
Answer: > 40 µM

Question: With `c1ccc(Nc2ncnc3ccccc23)cc1` as the molecule, how does the IC50 read?
Answer: > 40 µM

Question: `Cc1cc(C)c(C(=O)/C=C/c2ccccc2F)c(=O)[nH]1` was tested. Which IC50 did it give?
Answer: 0.69 µM (active)

Question: `Cc1ccc(O)c(NC(=O)COc2ccc(C3CCCCC3)cc2)c1` was tested. Which IC50 did it give?
Answer: 3.91 µM (active)

Question: How did the IC50 turn out when `CCC(C)c1ccc(OCC(=O)Nc2cc(C)ccc2O)cc1` (configuration not stated) was run?
Answer: 6.47 µM (active)

Question: Which IC50 does the source give for `Cc1cccc(OCC(=O)Nc2ccccc2F)c1` here?
Answer: > 40 µM

Question: `COc1cc2ncnc(Nc3cccc(Br)c3)c2cc1OC` was tested. Which IC50 did it give?
Answer: > 40 µM

Question: For `N#C/C(=C\c1ccc(O)c(O)c1)C(=O)NCCc1ccccc1`, which IC50 is on record?
Answer: 0.3 µM (active)

Question: `Cc1ccc(O)c(NC(=O)COc2ccc(C)c(C)c2)c1` was tested. Which IC50 did it give?
Answer: 5.02 µM (active)

Question: For `Cc1[nH]c(=O)c(C(=O)/C=C/c2ccccc2)c2c1CCCC2`, which IC50 is on record?
Answer: 0.89 µM (active)

Question: With `COc1cc(C=C(C#N)C(N)=O)cc(CSc2ccccc2)c1O` as the molecule, how does the IC50 read?
Answer: > 40 µM

Question: For `O=C(NCCc1cccnc1)C1CCC(=O)N(CCc2cccc(F)c2)C1` (configuration not stated), which IC50 is on record?
Answer: > 40 µM

Question: `COc1cc2ncc(-c3ccccc3)nc2cc1OC` was tested. Which IC50 did it give?
Answer: > 40 µM

Question: With `N#CC(=Cc1ccc(O)c(O)c1)C(=S)NCc1ccccc1` as the molecule, how does the IC50 read?
Answer: 1.09 µM (active)

Question: How did the IC50 turn out when `CCC(C)Nc1ncnc2cc(OC)c(OC)cc12` (configuration not stated) was run?
Answer: > 40 µM

Question: How did the IC50 turn out when `N#Cc1ccccc1NC(=O)COc1ccc2c(c1)OCO2` was run?
Answer: > 40 µM

Question: With `O=C(COc1ccccc1)Nc1ncccn1` as the molecule, how does the IC50 read?
Answer: > 40 µM

Question: How did the IC50 turn out when `COc1cc2ncnc(Nc3ccc(OC(F)(F)F)cc3)c2cc1OC` was run?
Answer: > 40 µM

Question: `Cc1ccc(O)c(NC(=O)COc2ccccc2C)c1` was tested. Which IC50 did it give?
Answer: 3.84 µM (active)

Question: `Cc1cccc(NC(=O)COc2cccc(C)c2)c1` was tested. Which IC50 did it give?
Answer: > 40 µM

Question: Which IC50 does the source give for `COCCOc1cc2nc[nH]c(=O)c2cc1OCCOC` here?
Answer: > 40 µM

Question: For `Clc1cccc(Nc2ncnc3ccccc23)c1`, which IC50 is on record?
Answer: > 40 µM

Question: `Cc1ccc(O)c(NC(=O)COc2ccc(F)cc2)c1` was tested. Which IC50 did it give?
Answer: 0.0825 µM (active)

Question: How did the IC50 turn out when `C=CCNc1ncnc2cc(OC)c(OC)cc12` was run?
Answer: > 40 µM

Question: For `Cc1[nH]c(=O)c(C(=O)C=Cc2ccc(Cl)cc2Cl)c2c1CCCC2`, which IC50 is on record?
Answer: 1.45 µM (active)

Question: For `Cc1ccc(O)c(NC(=O)COc2ccc(Br)cc2)c1`, which IC50 is on record?
Answer: 2.43 µM (active)

Question: `COCCOc1cc2ncnc(Nc3cccc(C#Cc4ccc(-c5ccccc5)cc4)c3)c2cc1OCCOC` was tested. Which IC50 did it give?
Answer: > 40 µM

Question: With `COCCOc1cc2ncnc(Nc3cccc(C#Cc4ccc(O)cc4)c3)c2cc1OCCOC` as the molecule, how does the IC50 read?
Answer: 3.68 µM (active)

Question: `COc1ccc(C)cc1NC(=O)Nc1ccc(Br)cn1` was tested. Which IC50 did it give?
Answer: > 40 µM

Question: With `O=C(C=Cc1ccccc1F)c1c(-c2ccccc2)c2ccccc2[nH]c1=O` as the molecule, how does the IC50 read?
Answer: 0.37 µM (active)

Question: `COc1cc2ncnc(N[C@H](C)c3ccccc3)c2cc1OC` was tested. Which IC50 did it give?
Answer: 3.19 µM (active)

Question: `Cc1ccc(O)c(NC(=O)COc2ccc(I)cc2)c1` was tested. Which IC50 did it give?
Answer: 0.0269 µM (active)

Question: With `Cc1[nH]c(=O)c(C(=O)/C=C/c2ccccc2F)c2c1CCCC2` as the molecule, how does the IC50 read?
Answer: 0.43 µM (active)

Question: `Cc1ccc(O)c(NC(=O)COc2cc(C)c(Cl)c(C)c2)c1` was tested. Which IC50 did it give?
Answer: 6.17 µM (active)

Question: How did the IC50 turn out when `Cc1ccc(O)c(NC(=O)COc2ccccc2Cl)c1` was run?
Answer: 0.0217 µM (active)

From PubChem BioAssay AID2165 (The Scripps Research Institute Molecular Screening Center, 2009)
